Compounds with a hit are over-represented: about 5.3% of the library has one in this group of screens.
FMDV antiviral – foot and mouth disease virus antiviral activity; FMDV antiviral cell-based qHTS; Potency, µM (series often up to 57.9 µM), without a hit: at the highest dose activity change, negative = inhibition, actives largely listed as inhibitors; 410,000 compounds, 1.2% hits; calls by dose curve; tested in HEK293T cells; also: read-out not given here; nearly all actives have a fitted effect of over 45% in size
VACV mCherry inh – vaccinia inhibition (mCherry reporter); Vaccinia virus mCherry reporter infection, fluorescence; AID 720579; 310,000 compounds, 0.63% hits; Potency, µM (series often up to 36.5 µM), for the others: at the highest dose activity change, negative = inhibition, hits mostly inhibitors; calls by dose curve; tested in A549 cells; also: nearly all actives have a fitted effect of over 35% in size
HCV inh – HCV inhibition. AID 651820. Potency, µM (series often up to 41.8 µM), for inactives: top-dose activity change, negative = inhibition, hits mostly inhibitors. Huh7.5.1 HCVcc-Cre infection, luciferase reporter, 44 h. 340,000 compounds, 3.4% hits; active = well fitted inhibition curve with a large enough effect; inconclusive = small, poorly fitted or top-dose-only effect, or another doubt; inactive = no such curve, though single readings can be large or run the other way
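A cell-based infection assay in which seeded cells (1,000 per well) receive test compound after 4 h, are inoculated with HCVcc-Cre at approximately 0.5 moi, and are incubated 44 h before luminescence detection.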
MARV entry inh – blocks Marburg virus binding to or entry into cells | Marburg virus pseudotyped entry inhibition, cell reporter | Potency, µM (doses to about 37.8 µM), without a hit: at the top dose activity change, negative = inhibition, actives largely listed as inhibitors | 300,000 compounds, 1.8% hits; calls by dose curve; tested in HEK293 cells
LASV entry inh – inhibitors of Lassa virus binding or cell entry | Lassa virus pseudotype entry inhibition, cell reporter | Potency, µM (top dose mostly 37.9 µM), without a hit: at the top dose activity change, negative = inhibition, most hits filed as inhibitors | 300,000 compounds, 1.2% hits | AID 540256; calls by dose curve; tested in HEK293 cells; also: nearly all actives have a fitted effect of over 50% in size
Vaccinia Venus – inhibitors of vaccinia virus (Venus reporter) | Potency, µM (series often up to 36.5 µM), without a hit: at the top dose activity change, negative = inhibition, hits mostly inhibitors | Vaccinia virus Venus reporter expression, fluorescence | 330,000 compounds, 0.46% hits; calls by dose curve; tested in A549 cells; also: nearly all actives have a fitted effect of over 30% in size
* marks the source's active call; other numbers are inactive results; [ ] = dose if it differs, or a comment. % is scaled to controls: 0 for no effect and ±100 for the full control effect; potency is read from the fitted curve at half-maximal effect.

For Cc1ccc(CSCC(=O)N(C)CC(=O)Nc2c(Cl)cccc2Cl)cc1 the results were FMDV antiviral inconclusive, VACV mCherry inh -7%, HCV inh 0%, MARV entry inh 13%, LASV entry inh -21% and Vaccinia Venus 0%.
Screening COc1ccc(CCNC(=O)C(=O)NCC(c2cccs2)S(=O)(=O)c2ccccc2)cc1 (stereo not given) returned FMDV antiviral 28µM*, VACV mCherry inh inconclusive, LASV entry inh -3%[46.1 µM] and Vaccinia Venus inconclusive.
For Cc1cc(Br)ccc1NC(=O)CN(C)C(=O)c1cccc(S(=O)(=O)N2CCN(C)CC2)c1 the results were FMDV antiviral 0% and HCV inh -10%.
Screening C=C(C)CNC(=S)N/N=C/c1ccc(N2CCOCC2)cc1 returned FMDV antiviral -17%, VACV mCherry inh -4%, HCV inh inconclusive, MARV entry inh inconclusive, LASV entry inh inconclusive and Vaccinia Venus -15%.
Cc1cc(C)nc(N/C(=N\S(=O)(=O)Cc2ccccc2)Nc2ccccc2Br)n1 was read as FMDV antiviral 37%, VACV mCherry inh inconclusive, HCV inh -7%, MARV entry inh 2.8µM*, LASV entry inh 4.1µM* and Vaccinia Venus 2%.
O=C1COc2ccc(-c3csc(NCCc4ccccc4)n3)cc2N1 was read as FMDV antiviral 40µM*, VACV mCherry inh -20%, HCV inh inconclusive, MARV entry inh inconclusive, LASV entry inh inconclusive and Vaccinia Venus -13%.
Screening CC1CN(C(=O)/C=C/c2ccc([N+](=O)[O-])s2)CC(C)O1 (stereo not given) returned FMDV antiviral 13%, VACV mCherry inh inconclusive, HCV inh inconclusive, MARV entry inh 11µM*, LASV entry inh inconclusive and Vaccinia Venus inconclusive.
Screening COc1cc(NC(=O)Cn2cc(S(=O)(=O)N3CCC(C)CC3)c3ccccc3c2=O)cc(OC)c1OC returned FMDV antiviral 0%, VACV mCherry inh -20%, MARV entry inh 10µM*, LASV entry inh -26%[46.1 µM] and Vaccinia Venus -9%.
Screening c1ccc(N=Nc2ccccc2)cc1 returned FMDV antiviral 13%, VACV mCherry inh -13% and Vaccinia Venus -12%.
Screening O=C(Nc1cccnc1)c1ccc(Cl)c(S(=O)(=O)N2CCCCC2)c1 returned FMDV antiviral 0%, VACV mCherry inh inactive, HCV inh inconclusive, MARV entry inh 3%[46.1 µM], LASV entry inh -2%[46.1 µM] and Vaccinia Venus -18%.
Screening COc1ccccc1-n1nnnc1SCC(=O)NC1CCCCC1 returned FMDV antiviral 17%, VACV mCherry inh inactive, HCV inh -20%, MARV entry inh -2%[46.1 µM], LASV entry inh -25% and Vaccinia Venus -5%.
For COc1cccc(NC(=O)c2csc3c2CCCCC3)c1 the results were FMDV antiviral 22%, VACV mCherry inh -15%, MARV entry inh inconclusive and Vaccinia Venus -14%.
`COCCNc1nc(NCc2ccc(NC(C)=O)cc2)c2sc(-c3ccccc3)cc2n1` gave FMDV antiviral -7%, VACV mCherry inh inconclusive and Vaccinia Venus 11µM*.
For Cc1oc2ccc(O)c(CN(C)C)c2c1C(=O)c1ccccc1 the results were FMDV antiviral 0%, VACV mCherry inh -21%, HCV inh 29%, MARV entry inh 11µM*, LASV entry inh inconclusive and Vaccinia Venus -23%.
CCOc1ccc(NS(=O)(=O)c2ccc(C(=O)N3CCCCCC3)cc2)cc1 was read as FMDV antiviral inconclusive, VACV mCherry inh -3%, HCV inh -17%, MARV entry inh inconclusive, LASV entry inh inconclusive and Vaccinia Venus -11%.
`COc1cc(C2C(C#N)=C(N)Oc3c2ccc2ccccc32)ccc1OCC(=O)Nc1cccc(C)c1` (stereo not given) gave FMDV antiviral inconclusive, VACV mCherry inh -20%, HCV inh inconclusive, MARV entry inh inconclusive, LASV entry inh 10µM* and Vaccinia Venus inconclusive.
Screening Cc1cc(C(=O)NC2CCCc3c2cnn3-c2ccc(C)c(C)c2)n(C)n1 (stereo not given) returned FMDV antiviral inconclusive and HCV inh 8.9µM*.
For Cc1ccc(C(C)C)c(OCC(=O)Nc2ccccc2N2CCN(C)CC2)c1 the results were FMDV antiviral 32µM*, HCV inh inconclusive, MARV entry inh inconclusive, LASV entry inh 10µM* and Vaccinia Venus inconclusive.
Cc1ccc2nc3sc(C(=O)N4CCOCC4)c(N)c3cc2c1 was read as FMDV antiviral 10µM*, VACV mCherry inh inconclusive, HCV inh 28%, MARV entry inh 0.41µM*, LASV entry inh inconclusive and Vaccinia Venus -12%.
O=C(N/N=C/c1ccc(Cl)cc1)c1sccc1OCc1ccc(F)cc1 was read as FMDV antiviral 4%, VACV mCherry inh inconclusive, HCV inh inconclusive, MARV entry inh inconclusive, LASV entry inh inconclusive and Vaccinia Venus inconclusive.
For CCn1c(=O)n(CC)c2cc(S(=O)(=O)N3CCc4ccccc43)ccc21 the results were VACV mCherry inh inactive, HCV inh 13µM*, MARV entry inh inconclusive, LASV entry inh -20% and Vaccinia Venus inconclusive.
Screening Cc1cc(C)c2c(c1)-c1c(ssc1=S)C(C)(C)N2C(=O)CN1C(=O)c2ccccc2C1=O returned FMDV antiviral 0%, VACV mCherry inh inactive, HCV inh inconclusive, MARV entry inh 4µM*, LASV entry inh -7% and Vaccinia Venus -10%.
Screening CN(C)c1cccc(C(=O)OCCNC(=O)c2cccc(S(=O)(=O)N3CCOCC3)c2)c1 returned FMDV antiviral -6% and HCV inh 10µM*.
For COc1ccc(C(=O)NCC(c2cccnc2)N2CCN(c3ccccc3OC)CC2)cc1OC (stereo not given) the results were FMDV antiviral inconclusive, VACV mCherry inh -4%, HCV inh inconclusive, MARV entry inh -3% and Vaccinia Venus -12%.
`COc1ccc(-c2cc(-c3cccs3)c(C#N)c(SCC(=O)NCc3ccco3)n2)cc1` gave FMDV antiviral 18%, HCV inh inconclusive, MARV entry inh 0.46µM* and LASV entry inh inconclusive.
COc1ccccc1CNC(=O)C1CCN(S(=O)(=O)Cc2ccccc2)CC1 was read as FMDV antiviral -22%, VACV mCherry inh -5%, MARV entry inh 9%[46.1 µM], LASV entry inh 5%[46.1 µM] and Vaccinia Venus -2%.
Screening CCOC(=O)C1CCCN(C(=O)Cn2ncc3c(C)n(Cc4ccc(Cl)cc4)c(C)c3c2=O)C1 (stereo not given) returned FMDV antiviral 18µM*, VACV mCherry inh -6%, MARV entry inh 3%[46.1 µM], LASV entry inh -2%[46.1 µM] and Vaccinia Venus -16%.
Screening COc1ccc(C2C(C(=O)O)CC(=O)N2C2CCCCC2)cc1 (stereo not given) returned FMDV antiviral -12%, HCV inh 5%, MARV entry inh 26% and LASV entry inh -10%.
Cc1cccc(NC(=O)c2ncn3c2C(=O)NC[C@H]3C)c1 was read as FMDV antiviral -19%, VACV mCherry inh inconclusive and Vaccinia Venus -29%.
